Compound activity as filed in PubChem BioAssay.
MITF primary: human MITF inhibition, primary screen | O75030 | AlphaScreen MITF homodimerization, bead proximity signal | inhibition, % at 2.6 µM | 650,000 compounds, 0.91% hits | AID 1259374; in the data active = inhibition above about 50%;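 also: 0% = vehicle wells with protein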
Target sequence (O75030 whole entry, looked up): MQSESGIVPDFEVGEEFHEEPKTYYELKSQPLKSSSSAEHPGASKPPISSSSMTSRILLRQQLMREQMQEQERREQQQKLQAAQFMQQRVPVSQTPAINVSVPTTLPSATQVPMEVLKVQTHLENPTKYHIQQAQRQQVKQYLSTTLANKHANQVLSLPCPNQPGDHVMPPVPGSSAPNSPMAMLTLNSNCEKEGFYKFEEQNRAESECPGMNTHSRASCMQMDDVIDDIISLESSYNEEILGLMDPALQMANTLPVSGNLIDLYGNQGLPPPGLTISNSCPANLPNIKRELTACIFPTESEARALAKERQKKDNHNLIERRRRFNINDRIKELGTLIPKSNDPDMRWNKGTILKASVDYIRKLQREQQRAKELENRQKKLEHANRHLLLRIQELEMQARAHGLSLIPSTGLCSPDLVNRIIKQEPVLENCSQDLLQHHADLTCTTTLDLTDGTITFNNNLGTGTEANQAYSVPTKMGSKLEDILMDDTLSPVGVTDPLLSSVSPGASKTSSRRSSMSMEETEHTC
GPR151 ag: activates the human receptor GPR151; Q8TDV0; activation, % at 11.2 µM; 650,000 compounds, 1% hits; PathHunter beta-arrestin GPR151 cells, luminescence; in the data active = activation above about 4.9%;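 also: 0% = median of compound wells and 100% = cells with positive control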
FBW7 activator: activators of human E3 ligase FBW7; Q969H0; AlphaScreen FBW7–phospho-cyclin E peptide binding, activator screen; normalized activity (activation), % at 26.1 µM; 650,000 compounds, 0.13% hits; AID 1259310; in the data active = normalized activity above about 1.9%;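 also: purified mutant Fbw7 with reduced substrate affinity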
TEAD-YAP inh: TEAD-YAP interaction inhibition. HEK-TIYL cells, TEAD-Gal4/YAP UAS-luciferase luminescence. 640,000 compounds, 1.4% hits. inhibition, % at 9.12 µM. AID 1259422; in the data active = inhibition above about 32%;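 also: 0% = median of test compound wells and 100% = reference inhibitor wells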
* hit, by the source's call; . = no result shown. Shown are actives, neighbours in structure and some others; about 3.4% of the full set was active somewhere.

SMILES	MITF primary	GPR151 ag	FBW7 activator	TEAD-YAP inh
CCNc1nc(C#N)nc(N2CCCCC2)n1	2.6	2.4	0.0	41.3*
O=[N+]([O-])c1ccc(Cc2nnc(-c3ccc(F)cc3)o2)cc1	21.1	-0.5	0.5	-35.6
CSc1nnc(C(C)(C)C)c(=O)n1/N=C/c1ccccc1O	75.5*	0.2	0.5	6.0
Cc1c(NC(=O)c2cc(C(=O)O)ccc2C(=O)O)c(=O)n(-c2ccccc2)n1C	10.4	-0.1	0.0	6.0
O=C1C(=O)N(CCN2CCOCC2)C(c2ccc(F)cc2)/C1=C(\O)c1ccc(Cl)cc1 (configuration not stated)	-0.2	1.5	-0.1	-5.1
Cc1cc(/C=N/NC(N)=S)c(O)c(/C=N/NC(N)=S)c1	82.1*	-0.2	-0.9	0.4
CC(=O)N(/C=C1\Sc2ccccc2C1=O)c1ccc(C)c(C)c1	3.8	-3.0	0.1	86.4*
COc1cc(C)c(/C=C2/C(=O)NC(=O)N(Cc3ccco3)C2=O)c(OC)c1	63.5*	-0.8	0.0	8.7
COc1ccc(N2CCN(CC(=O)N3c4ccccc4CC3C)CC2)cc1 (configuration not stated)	64.8*	0.9	0.8	4.5
COc1ccc(O)c(C2=Nc3ccccc3N=C(c3ccc(Cl)cc3)C2)c1	8.6	0.7	0.1	-59.2
c1cnc2c(CN3CCc4nncn4CC3)cccc2c1	-12.1	-0.8	0.0	9.6
O=C(CC1c2ccccc2Oc2ccccc21)Nc1ccccn1	16.9	0.2	0.1	25.2
COc1cc2nc3c4ccccc4n(C(C)C)c3nc2cc1OC	-49.0	-1.8	3.7*	1.7
Cc1ccc(NC(=O)CSc2nnc(-c3cccnc3)s2)cc1	7.7	1.9	0.0	-3.5
CC(C)N(CCNc1nc(NC2CCC(O)CC2)nc2c1ncn2-c1ccsc1)C(C)C (configuration not stated)	-0.3	-1.0	-0.1	74.4*
CCN1CCN(Cc2nnnn2Cc2ccco2)CC1	10.4	-1.2	0.0	17.3
COc1ccccc1NC(=O)c1ccc2c(c1)C(=O)N(C)C2=O	-5.5	-0.1	0.0	4.5
COc1cccc(/C=N/NC(=O)c2cc(-c3ccc(C)o3)[nH]n2)c1O	40.6	-0.8	0.4	22.0
CCC(=O)Nc1nnc(SCc2cc(=O)c(OC(=O)c3ccc(F)cc3)co2)s1	21.1	1.2	0.1	0.6
COc1ccccc1/C=C/CN1CCN(C2CCN(C(C)C)CC2)C(CCO)C1 (configuration not stated)	-20.6	2.1	0.0	-0.7
COC(=O)c1ccc(C(=O)Nc2nc3c(s2)CCCC3)cc1	-9.9	-4.1	0.0	-76.9
O=C(c1ccc(-c2nnc(-c3ccccc3)o2)cc1)N1CCOCC1	-13.7	-9.8	0.2	42.9*
CC(C)OCc1cc(CN2CCCCC2)c(O)c2ncccc12	104.5*	-0.8	-1.2	86.4*
Cc1cc(C)n(CCNc2nncc(-c3ccc4c(c3)OCO4)n2)n1	1.6	-0.2	0.1	28.2
COC(=O)C(=O)Nc1nc2ccc(C(=O)c3ccccc3C(=O)OC(C)C)cc2[nH]1	-14.4	2.1	-0.1	52.0*
SMILES	MITF primary	GPR151 ag	FBW7 activator	TEAD-YAP inh
Nc1cccc(F)c1Nc1ccc2c(cnn2-c2cccc(C(=O)NCCN3CCOCC3)c2)c1	-13.7	0.0	0.0	78.7*
Cc1ccc(Nc2cc(C)nn2-c2nc(C)cc(=O)[nH]2)cc1	14.3	-1.0	-1.2	58.0*
N=C1/C(=C/c2cccn2-c2cc([N+](=O)[O-])ccc2Cl)C(=O)N=C2SC=CN12	8.5	-1.0	-0.1	36.3*
C=CCc1cccc2cc(C(=O)Nc3ccc(C)cc3)c(=O)oc12	-3.0	1.3	0.0	-7.6
CC(C)CC(=O)N1CCC(c2nc3c(nnn3Cc3ccc(F)cc3)c(=O)[nH]2)CC1	-0.5	1.4	-0.2	2.0
CCOC(=O)c1c(NC(=O)CSc2nnc(CNC(=O)COc3ccccc3)n2C2CCCCC2)sc2c1CCC2	-9.0	0.4	0.0	-2.8
COc1ccc(-c2nc(N)n(C(=O)c3ccccc3OC)n2)cc1	8.6	1.4	-0.1	40.0*
CC(=O)Nc1ccc(N2CCCCC2)c(C(=O)Nc2cccc(C)c2)c1	11.9	-0.5	0.2	3.7
CCn1c(=N)c(C(=O)NC)cc2c(=O)n3cccc(C)c3nc21	20.1	-0.7	0.0	32.2*
COC(=O)c1ccc(NC(=O)CN(c2ccc(F)cc2)S(C)(=O)=O)cc1	0.7	-1.1	1.1	-11.2
CCCOC(=O)CSC1=C(C#N)C(c2ccccc2)CC(=O)N1 (configuration not stated)	6.6	1.0	0.1	57.1*
CC1=C(C(=O)OCCOc2ccccc2)C(c2coc3ccc(Cl)cc3c2=O)C2=C(CCCC2=O)N1 (configuration not stated)	-16.3	-0.5	0.0	-0.8
CCc1n[n+](CC(=O)c2ccccc2)c(N)s1	10.7	-9.2	0.2	57.1*
CC(=O)c1ccc(-c2cc(F)cc3c2OC(CNC(=O)C2CC2)C3)s1 (configuration not stated)	7.3	-0.9	0.1	0.9
CCOC(=O)Nc1ccc2c(c1)N(C(=O)OCC)c1ccccc1CC2	4.8	0.4	-0.1	48.2*
Cc1ccc(O)c(NC(=O)c2cc3ncc(Br)cn3n2)c1	12.9	-1.0	0.7	-9.7
Cc1ccc(C)c(-c2nc3cc(N)ccc3o2)c1	6.0	-0.2	0.3	36.8*
COc1ccccc1N=C1SCCN1C(=O)c1ccc([N+](=O)[O-])o1	3.2	-1.0	2.2*	4.3
Cc1ccc(N2CCN(C(=O)CC(C)(C)CC3=NS(=O)(=O)c4ccccc4N3)CC2)c(C)c1	6.6	-0.3	0.0	47.1*
CC(C)(C)Oc1ccc(CC(NC(=O)CNC(=O)OCc2ccccc2)C(N)=O)cc1 (configuration not stated)	0.0	-0.2	1.4	5.0
Cc1nc(C)n(-c2ccc(Nc3nccc(-c4cccc(-n5cncn5)c4)n3)cc2)n1	9.2	-0.2	0.0	44.5*
CC1=NN(c2nc(-c3ccc(C)cc3)cs2)C(=O)C1C(c1ccccc1)C(C#N)C(N)=O (configuration not stated)	-16.2	2.8	-0.1	75.3*
CC/C=C\C/C=C\C/C=C\CCCCCCCC(=O)OCC	-9.3	-2.0	.	.
CCCCCC1CCc2nc(-c3ccc(I)cc3)ccc2C1 (configuration not stated)	19.8	-0.3	0.1	4.1
O=C(/C=C/c1cccs1)N1CCc2ccccc21	17.9	-6.1	0.3	70.2*
SMILES	MITF primary	GPR151 ag	FBW7 activator	TEAD-YAP inh
Cc1cccc(C)c1NC(=O)c1cc2c(=O)n3ccccc3nc2n1C	-8.7	0.8	0.3	36.6*
CC(C)(C)c1ccc2c(c1)NC(=O)CO2	-13.7	-0.4	-0.2	35.4*
COC(=O)c1c(C)oc2c1cc(NS(=O)(=O)c1ccc(OC)cc1)c1ccccc12	2.0	-1.4	-0.1	50.8*
O=C(CSc1nnc2c(n1)[nH]c1ccccc12)Nc1cccc(C(=O)O)c1	10.1	1.2	0.1	-1.6
CCOC(=O)C1(CCc2ccccc2)CCN(C(=O)C2CC(=O)Nc3ccccc32)CC1 (configuration not stated)	8.9	-0.5	0.0	6.0
CC(Oc1ccc(/C=c2\sc3nc4ccccc4n3c2=O)cc1)C(=O)O (configuration not stated)	-3.8	0.6	0.0	8.6
COc1ccccc1NC(=O)CSc1nc2cc(OC)c(OC)cc2cc1C#N	7.1	0.9	0.2	-17.4
C/C(=N/N1CCN(C)CC1)c1c(C(F)(F)F)[nH]n(-c2nc3ccccc3s2)c1=O	8.0	-8.0	0.0	49.2*
COc1cc(C)c(/C=C2/C(=O)NC(=O)N(Cc3ccco3)C2=O)cc1C	51.6*	2.2	-0.1	-7.3
COc1cccc(CN2CCCCC2)c1	-4.8	-0.3	-0.2	0.6
